The text below walks through data of PubChem BioAssay (EPA / NIEHS).

The target in experiment [1] is Paired box protein Pax-6 (Homo sapiens) (UniProt P26367). Briefly: ATG_Pax6_CIS: Attagene CIS-FACTORIAL HepG2 Assay for human Paired Box 6 (PAX6) (AID 2282956). Conditions: HepG2 CIS-FACTORIAL PAX6 reporter transcription, RNA readout; actives raise or lower the signal. A digest of the protocol: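 Read-out is reporter transcript level, measured by RT-PCR with fluorescent primer extension and capillary electrophoresis after 24 h dosing of transfected HepG2 cells. Activity in either direction fitted relative to DMSO control.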

A short description of experiment [2]: ATG_PXRE_CIS: Attagene CIS-FACTORIAL HepG2 Assay for human Pregnane X Receptor Element (PXRE) (AID 2282957). The following applies: HepG2 Attagene CIS-FACTORIAL PXRE reporter, mRNA; actives raise or lower the signal. Summed up:
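Fluorescent capillary electrophoresis of amplified reporter cDNA gave the signal, collected 24 h after dosing HepG2 cells that held transfected cis-element reporter constructs.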

A short description of experiment [3]: ATG_RORE_CIS: Attagene CIS-FACTORIAL HepG2 Assay for human RAR-related Orphan Receptor Element (RORE) (AID 2282959). The following applies: HepG2 Attagene cis-factorial RORE reporter, mRNA; actives raise or lower the signal. Summed up:
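Cells were HepG2 carrying transfected cis-regulated reporter constructs, dosed for 24 hours. Total RNA was reverse-transcribed and reporter cDNA amplified, fluorescently labeled and sized by capillary electrophoresis. Activity was fitted bidirectionally relative to DMSO.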

A short description of experiment [4]: ATG_Sox_CIS: Attagene CIS-FACTORIAL HepG2 Assay for human SRY-box transcription factor (SOX) (AID 2282960). Conditions: HepG2 Attagene cis-factorial SOX reporter, mRNA; actives raise or lower the signal. A digest of the protocol: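 Transient MRTU transfection of HepG2; 24 h compound incubation; TriZol RNA, oligo(dT) RT, PCR, 6-FAM primer extension, HpaI cut, CE. Bidirectional fit, DMSO = baseline.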

Experiment [5] addresses Transcription factor Sp1 (Homo sapiens) (UniProt P08047). Briefly: ATG_Sp1_CIS: Attagene CIS-FACTORIAL HepG2 Assay for human Specificity Protein 1 (Sp1) (AID 2282961). Conditions: HepG2 Sp1 cis-reporter transcription, actives raise or lower the signal. A digest of the protocol: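 Endogenous Sp1 activity was gauged in human liver HepG2 cells bearing transfected reporter units under a cis-regulating promoter. After 24 h dosing, reporter mRNA was quantified by RT-PCR with capillary electrophoresis, and activity fitted bidirectionally versus DMSO.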

Experiment [6] is described as follows: ATG_SREBP_CIS: Attagene CIS-FACTORIAL HepG2 Assay for human Sterol Regulatory Element Binding (SREBP) (AID 2282962). Conditions: HepG2 Attagene cis-factorial SREBP reporter, mRNA; actives raise or lower the signal. A digest of the protocol: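 Endogenous SREBP activity read as cis-element-driven reporter transcript in transiently transfected HepG2, 24 h post-dosing; quantified via RT-PCR plus capillary electrophoresis of fluorescent fragments. Gain or loss of signal fitted relative to DMSO baseline.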

The target of experiment [7] is Signal transducer and activator of transcription 3 (Homo sapiens) (UniProt P40763). As to the kind of experiment: ATG_STAT3_CIS: Attagene CIS-FACTORIAL HepG2 Assay for human Signal Transducer and Activator of Transcription 3 (STAT3) (AID 2282963). Conditions: HepG2, Attagene cis-factorial STAT3 reporter transcription; actives raise or lower the signal. A digest of the protocol: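 Fluorescence intensity of 6-FAM-labelled reporter fragments, separated by capillary electrophoresis after RT-PCR, gave the signal. Cells were HepG2 transfected with cis-element reporter units and treated 24 h; fitting was bidirectional relative to DMSO.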

Experiment [8] in a line: ATG_TCF_b_cat_CIS: Attagene CIS-FACTORIAL HepG2 Assay for human T-Cell-Factor with beta-catenin (TCF/b-cat) (AID 2282965). The following applies: HepG2 TCF/beta-catenin cis-reporter transcription, actives raise or lower the signal. Summed up:
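HepG2 cells transiently transfected with cis-promoter-driven multiplexed reporter units; reporter mRNA measured 24 h after dosing by RT-PCR, FAM labelling, HpaI digestion and capillary electrophoresis. Bidirectional fitting relative to DMSO baseline.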

Experiment [9] is described as follows: ATG_TA_CIS: Attagene CIS-FACTORIAL HepG2 Assay for human TA Basal Promoter (AID 2282964). The following applies: HepG2 Attagene CIS-factorial TA basal promoter reporter; actives raise or lower the signal. Summed up: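 HepG2 cells transiently transfected with multiplexed cis-promoter reporter units, dosed 24 h. Reporter mRNA measured by RT-PCR, 6-FAM labelling, HpaI digestion and capillary electrophoresis; bidirectional fit versus DMSO baseline, serving as background control.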

Activity calls are given as the source filed them. How the source made its calls: active means hit-call score of the fitted dose curve at least 0.9, where 1 is the maximum; inactive means score below 0.9.

Sequence of Signal transducer and activator of transcription 3 (Homo sapiens) (P40763 whole entry, looked up, the tested form may be a part): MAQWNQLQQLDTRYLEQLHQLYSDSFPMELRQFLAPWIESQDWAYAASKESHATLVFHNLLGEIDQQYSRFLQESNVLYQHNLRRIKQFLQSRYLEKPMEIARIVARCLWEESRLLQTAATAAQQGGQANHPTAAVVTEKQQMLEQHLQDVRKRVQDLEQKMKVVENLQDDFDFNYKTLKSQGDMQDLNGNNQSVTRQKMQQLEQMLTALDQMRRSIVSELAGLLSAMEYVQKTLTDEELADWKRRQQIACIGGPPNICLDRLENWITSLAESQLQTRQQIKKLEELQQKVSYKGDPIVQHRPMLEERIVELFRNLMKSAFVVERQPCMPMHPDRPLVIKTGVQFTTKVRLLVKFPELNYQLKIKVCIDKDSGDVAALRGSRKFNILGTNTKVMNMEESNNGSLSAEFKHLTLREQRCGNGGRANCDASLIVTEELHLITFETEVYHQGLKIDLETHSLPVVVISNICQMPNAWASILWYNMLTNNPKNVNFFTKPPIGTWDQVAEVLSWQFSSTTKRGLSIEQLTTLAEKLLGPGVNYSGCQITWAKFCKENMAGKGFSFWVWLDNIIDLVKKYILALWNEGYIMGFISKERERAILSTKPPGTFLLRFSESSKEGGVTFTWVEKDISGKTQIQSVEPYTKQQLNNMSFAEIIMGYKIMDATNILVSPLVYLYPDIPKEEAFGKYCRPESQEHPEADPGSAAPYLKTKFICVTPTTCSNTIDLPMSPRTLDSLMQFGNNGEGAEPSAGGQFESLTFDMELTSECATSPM
Sequence of Transcription factor Sp1 (Homo sapiens) (P08047 whole entry, looked up): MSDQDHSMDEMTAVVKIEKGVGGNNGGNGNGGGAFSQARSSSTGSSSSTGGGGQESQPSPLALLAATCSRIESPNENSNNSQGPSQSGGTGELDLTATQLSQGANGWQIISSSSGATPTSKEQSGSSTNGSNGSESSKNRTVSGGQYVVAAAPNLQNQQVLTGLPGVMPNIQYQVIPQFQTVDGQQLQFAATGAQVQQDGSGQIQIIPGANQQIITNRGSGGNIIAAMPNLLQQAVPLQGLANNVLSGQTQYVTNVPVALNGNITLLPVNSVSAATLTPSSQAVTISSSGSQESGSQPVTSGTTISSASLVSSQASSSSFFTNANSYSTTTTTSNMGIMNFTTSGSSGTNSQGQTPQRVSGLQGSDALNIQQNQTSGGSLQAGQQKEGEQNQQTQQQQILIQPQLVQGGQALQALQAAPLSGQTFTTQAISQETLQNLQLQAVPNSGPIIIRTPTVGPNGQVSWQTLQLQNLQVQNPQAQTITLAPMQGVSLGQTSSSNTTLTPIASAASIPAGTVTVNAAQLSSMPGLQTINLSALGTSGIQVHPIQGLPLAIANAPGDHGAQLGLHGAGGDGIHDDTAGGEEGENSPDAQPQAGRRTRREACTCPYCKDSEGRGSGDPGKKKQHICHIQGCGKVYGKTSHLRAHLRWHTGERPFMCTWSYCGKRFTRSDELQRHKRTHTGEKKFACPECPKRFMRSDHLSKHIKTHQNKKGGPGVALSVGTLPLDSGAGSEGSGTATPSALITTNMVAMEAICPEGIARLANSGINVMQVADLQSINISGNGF
Sequence of Paired box protein Pax-6 (Homo sapiens) (P26367 whole entry, looked up): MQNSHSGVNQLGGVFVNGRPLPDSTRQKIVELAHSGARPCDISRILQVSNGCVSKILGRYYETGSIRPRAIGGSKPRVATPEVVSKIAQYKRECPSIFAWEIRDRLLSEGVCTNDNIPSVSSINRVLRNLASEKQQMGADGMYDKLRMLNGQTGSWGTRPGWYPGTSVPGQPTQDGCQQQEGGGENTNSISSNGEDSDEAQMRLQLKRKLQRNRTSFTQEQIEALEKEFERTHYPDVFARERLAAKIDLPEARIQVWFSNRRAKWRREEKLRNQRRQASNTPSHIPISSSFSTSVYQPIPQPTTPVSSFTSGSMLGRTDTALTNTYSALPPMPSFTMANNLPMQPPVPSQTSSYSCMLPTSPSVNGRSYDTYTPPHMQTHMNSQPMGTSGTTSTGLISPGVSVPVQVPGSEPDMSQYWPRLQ

On to `CC1CCC2CC1C2(C)C` (configuration not stated), for which the outcome in experiment [1], in [2], in [3], in experiment [4], in [5] and in experiment [6] was inactive. The call in [7] and in [8] was inactive.
`CCCCCOC(=O)CCC`: the compound was called inactive in experiment [1], in [2], in [3], in experiment [4], in experiment [5] and in [6]. Moreover, the outcome in experiment [7], in [9] and in [8] was inactive.
The AC50 is the concentration at which the activity in the assay is half-maximal. Consider `CC1(C)[C@H](C(=O)OCc2cccc(Oc3ccccc3)c2)[C@@H]1C=C(Cl)Cl`, for which the compound was classed as inactive in experiment [1], in [3], in [4], in experiment [5], in experiment [6] and in [7]. Moreover, the call in [9] and in [8] was inactive. For the same compound, the AC50 in experiment [2] is 4.97 µM (active).
As for `FC1(F)C(F)(F)C(F)(F)C2(F)C(F)(C1(F)F)C(F)(F)C(F)(F)C1(F)C(F)(F)C(F)(F)C(F)(F)C(F)(F)C12F` (configuration not stated), the compound was called inactive in [1], in experiment [3], in [4], in [5], in experiment [6] and in experiment [7]. Besides, the compound was called inactive in [9] and in experiment [8]. The AC50 in [2] was 37.5 µM (active).
Regarding `O=C(COc1ccc(Cl)cc1)N1CCN(Cc2ccc3c(c2)OCO3)CC1`, the figures for the AC50 in [1], in experiment [2] and in experiment [6] were 57.7 µM (active), 4.76 µM (active) and 27.1 µM (active), respectively. In addition, the call in experiment [3], in experiment [4], in [5], in [7], in [9] and in experiment [8] was inactive.
In the case of `CC(C)[C@@H]1CC[C@@H](C)CC1=O`, the compound was classed as inactive in experiment [1], in experiment [2], in [3], in [4], in experiment [5] and in experiment [6]. Further, the outcome in [7], in experiment [9] and in [8] was inactive.
Turning to `O=[N+]([O-])c1cc(C(F)(F)F)ccc1Cl`, the call in experiment [1], in experiment [3], in experiment [4], in [5], in [6] and in experiment [7] was inactive. Besides, the compound was classed as inactive in [9] and in experiment [8]. Moreover, the AC50 in [2] was 12.7 µM (active).
Regarding `CC(=O)OCCOC(C)=O`, the compound was called inactive in experiment [1], in [3], in [4], in experiment [5], in experiment [6] and in [7]. Further, the call in experiment [9] and in [8] was inactive. Moreover, in [2], the AC50 was 82.2 µM (active).
Regarding `C=O`, the outcome in experiment [1], in [4], in [5], in [6], in experiment [7] and in [9] was inactive. Besides, the compound was called inactive in experiment [8]. Further, in experiment [2], the AC50 is 27.7 µM (active).
In the case of `Nc1ccc(S(N)(=O)=O)cc1`, the compound was called inactive in [1], in experiment [2], in experiment [4], in experiment [5], in experiment [6] and in [7]. The compound was called inactive in experiment [9] and in experiment [8].
Regarding `CNC[C@H](O)c1cccc(O)c1`, the call in [1], in experiment [4], in [5], in experiment [6], in [9] and in [8] was inactive. Further, the AC50 in experiment [2] was 34.2 µM (active).
As to `Sc1nc(S)nc(S)n1`, the result in experiment [1], in experiment [2], in experiment [3], in [4], in experiment [6] and in experiment [7] was inactive. Moreover, the compound was called inactive in experiment [9] and in experiment [8].
With `O=C1c2ccccc2C(=O)N1SC1CCCCC1`, the result in experiment [1], in experiment [4], in experiment [6], in experiment [9] and in experiment [8] was inactive. Moreover, the half-maximal activity concentration (AC50) in experiment [2] was 148 µM (active); in [5], 59.1 µM (active); in experiment [7] it was 145 µM (active).
On to `S=C(S)NCCNC(=S)S`, for which the result in experiment [1], in experiment [2], in experiment [3], in experiment [4], in experiment [6] and in [7] was inactive. In addition, the result in experiment [8] was inactive.
`c1ccc(CCCc2ccccn2)cc1`: the result in [1], in experiment [3], in [4], in [5], in [6] and in [9] was inactive. Also, the outcome in [8] was inactive. The AC50 in experiment [2] was 100 µM (active).
In the case of `OC[C@H]1O[C@H](O[C@]2(CCl)O[C@H](CCl)[C@@H](O)[C@@H]2O)[C@H](O)[C@@H](O)[C@H]1Cl`, the call in experiment [1], in [2], in [3], in experiment [4], in experiment [5] and in [6] was inactive. The result in [9] and in experiment [8] was inactive.
Consider `CC[C@]12CCCN3CCc4c(n(c5ccccc45)[C@@](O)(C(=O)OC)C1)[C@@H]32`, for which the result in [1], in experiment [4], in experiment [5], in experiment [6], in [7] and in experiment [8] was inactive. The AC50 in experiment [2] is 7.96 µM (active).
Turning to `C=CC(=O)OCCOCCOCC`, the AC50 in experiment [1] is 68.4 µM (active); in experiment [2] it was 27 µM (active). Besides, the compound was classed as inactive in experiment [3], in experiment [4], in experiment [6], in [7], in [9] and in experiment [8].
As for `CC(C)(Oc1ccc(CCNC(=O)c2ccc(Cl)cc2)cc1)C(=O)O`, the call in experiment [1], in experiment [3], in [4], in experiment [5], in experiment [6] and in [9] was inactive. Also, in experiment [8], the outcome was inactive. The AC50 in [2] was 25.6 µM (active).
For `NCCOCCO`, the outcome in experiment [1], in experiment [2], in experiment [4], in experiment [5], in experiment [6] and in experiment [7] was inactive. The compound was called inactive in experiment [9] and in experiment [8].
Consider `OCCOCCOCCOCCO`, for which the result in experiment [1], in experiment [3], in [4], in experiment [6], in experiment [7] and in [9] was inactive. In addition, the result in [8] was inactive. Also, the AC50 in experiment [2] was 29.4 µM (active).
`CCCCC(CC)COCCC#N` (configuration not stated): the outcome in [1], in [4], in experiment [5], in experiment [6], in [7] and in experiment [9] was inactive. Besides, the outcome in experiment [8] was inactive. Besides, the AC50 in experiment [2] was 27.9 µM (active).
Take `CC(C)C1CCC(O)CC1` (configuration not stated): the compound was called inactive in experiment [1], in [2], in experiment [3], in experiment [4], in [6] and in experiment [9]. Further, in experiment [8], the result was inactive.
As for `C/C=C(\C)C(=O)OCc1ccccc1`, the call in [1], in [2], in experiment [4], in experiment [5], in experiment [6] and in [7] was inactive. In addition, the compound was classed as inactive in experiment [9] and in experiment [8].
With `CC(c1cc2ccccc2s1)N(O)C(N)=O` (configuration not stated), the compound was classed as inactive in [1], in [2], in [4], in [5], in experiment [6] and in [9]. In addition, the result in experiment [8] was inactive.
